Results on eleven compounds are retold here after ChEMBL document CHEMBL3988442, “University of Dundee, Small-Polar-MMV Screening Library” (2021).

For some of these results: Results with a measured potency or affinity are listed apart.

Parameters in all cases: scale not given: direction of the effect not stated beside the values
The target of experiment [1] is Protein translocase subunit SecA (Escherichia coli (strain K12)) (UniProt P10408). Description: Assay to Identify E. coli SecA ATPase Inhibitors. The class given is functional. The settings on record: 30 µM.
In experiment [2] the target is T1, Ubiquitin-activating enzyme e1, putative (Leishmania donovani (strain BPK282A1)) (UniProt E9BSI1).
T1 sequence (whole entry): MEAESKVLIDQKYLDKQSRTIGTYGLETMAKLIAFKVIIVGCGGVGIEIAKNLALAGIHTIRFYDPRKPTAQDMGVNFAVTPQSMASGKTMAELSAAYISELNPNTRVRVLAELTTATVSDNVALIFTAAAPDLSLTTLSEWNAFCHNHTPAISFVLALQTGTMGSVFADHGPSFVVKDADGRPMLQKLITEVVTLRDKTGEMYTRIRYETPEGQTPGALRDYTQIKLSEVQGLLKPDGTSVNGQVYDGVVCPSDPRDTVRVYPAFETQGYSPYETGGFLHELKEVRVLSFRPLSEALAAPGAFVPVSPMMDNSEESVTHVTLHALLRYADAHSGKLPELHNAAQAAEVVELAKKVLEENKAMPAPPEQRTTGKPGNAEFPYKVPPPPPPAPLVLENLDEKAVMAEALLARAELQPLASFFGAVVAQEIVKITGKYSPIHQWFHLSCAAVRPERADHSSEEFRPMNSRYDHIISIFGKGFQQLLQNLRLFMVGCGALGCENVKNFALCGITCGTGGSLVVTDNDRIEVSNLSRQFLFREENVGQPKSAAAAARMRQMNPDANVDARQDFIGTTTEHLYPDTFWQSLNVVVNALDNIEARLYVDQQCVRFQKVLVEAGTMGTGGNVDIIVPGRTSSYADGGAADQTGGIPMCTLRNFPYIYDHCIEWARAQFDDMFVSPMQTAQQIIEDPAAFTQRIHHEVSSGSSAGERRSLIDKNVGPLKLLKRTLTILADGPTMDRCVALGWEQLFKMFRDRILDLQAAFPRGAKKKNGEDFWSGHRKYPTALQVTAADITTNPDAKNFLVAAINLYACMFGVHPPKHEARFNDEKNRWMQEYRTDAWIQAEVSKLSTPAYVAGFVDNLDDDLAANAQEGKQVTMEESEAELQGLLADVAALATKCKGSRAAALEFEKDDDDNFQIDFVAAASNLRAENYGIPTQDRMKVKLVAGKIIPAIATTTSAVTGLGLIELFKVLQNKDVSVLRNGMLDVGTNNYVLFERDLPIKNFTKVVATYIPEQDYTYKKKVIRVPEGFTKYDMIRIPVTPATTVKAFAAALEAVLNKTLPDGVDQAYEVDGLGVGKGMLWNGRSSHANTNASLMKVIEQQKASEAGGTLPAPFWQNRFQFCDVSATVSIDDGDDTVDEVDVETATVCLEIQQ
Description: Leishmania donovani Ubiquitin Activating Enzyme (LdE1). The class given is functional. The settings on record: 30 µM.

The target in experiment [3] is AMP-activated protein kinase, AMPK (Homo sapiens) (UniProt P54646+O43741+P54619+Q9UGJ0+Q9Y478+Q13131+Q9UGI9). Description: AMP-dependent Kinase enzyme assay. An in vitro enzyme assay that detects ADP turnover that is directly proportional to AMPK activity. This uses naive AMPK that is activated during the assay with MK-8722. The experiment is classed as functional. The settings on record: 30 µM.

Experiment [4] addresses Sialic acid-binding Ig-like lectin 9 (Homo sapiens) (UniProt Q9Y336). Description: Hs-Siglec9 ALPHAscreen SOP 20170721. The settings on record: 10 µM.
The test system of experiment [5] is Trypanosoma cruzi. As to the kind of experiment: Trypanosoma cruzi phosphomannomutase and mannose-1-phosphate guanylyltransferase assay. The class given is functional. To be noted: 10 µM.
For experiment [6], the target named is T2, Arginase-2, mitochondrial (Homo sapiens) (UniProt P78540).
T2 sequence (whole entry): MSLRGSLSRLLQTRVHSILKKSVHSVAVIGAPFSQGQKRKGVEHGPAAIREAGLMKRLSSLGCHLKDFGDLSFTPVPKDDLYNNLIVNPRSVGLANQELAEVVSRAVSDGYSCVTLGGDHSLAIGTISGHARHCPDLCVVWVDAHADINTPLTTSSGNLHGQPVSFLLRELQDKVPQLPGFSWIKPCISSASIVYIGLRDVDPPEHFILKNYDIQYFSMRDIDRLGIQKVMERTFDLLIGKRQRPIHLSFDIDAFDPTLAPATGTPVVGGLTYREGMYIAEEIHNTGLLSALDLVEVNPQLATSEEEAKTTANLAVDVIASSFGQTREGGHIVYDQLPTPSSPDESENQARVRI
Description: in vitro enzyme assay to detect the production of urea directly proportional to the activity of Arginase II. Note: in the data most compounds retested in dose-response had high values. The settings on record: 33.3 µM. The class given is functional.

The target of experiment [7] is T3, Proteasome subunit beta (Trypanosoma cruzi) (UniProt O96673).
T3 sequence (whole entry): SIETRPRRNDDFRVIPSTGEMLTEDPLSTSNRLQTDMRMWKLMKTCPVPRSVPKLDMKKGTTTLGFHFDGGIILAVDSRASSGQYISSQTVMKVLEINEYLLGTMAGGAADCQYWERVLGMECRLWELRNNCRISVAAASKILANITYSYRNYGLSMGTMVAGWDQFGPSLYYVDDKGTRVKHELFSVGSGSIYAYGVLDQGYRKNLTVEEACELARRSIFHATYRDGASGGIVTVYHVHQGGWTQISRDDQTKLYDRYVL
Description: Trypanosoma cruzi proteasome chymotrypsin-like activity (TcProtChymo) assay. Note: in the data most compounds retested in dose-response had high values. The class given is functional. To be noted: 9.37 µM.

The species named for experiment [8] is Homo sapiens. As to the kind of experiment: To identify inhibition of the IFN signalling (Jak-Stat) pathway via expression of an eGFP reporter gene under the control of an IFN-stimulated response element (ISRE) containing MxA promoter. The class given is functional. The settings on record: 30 µM.
Experiment [9] deals with T4, Tyrosyl-tRNA synthetase, putative (Trypanosoma cruzi (strain CL Brener)) (UniProt Q4DSP6).
T4 sequence (whole entry): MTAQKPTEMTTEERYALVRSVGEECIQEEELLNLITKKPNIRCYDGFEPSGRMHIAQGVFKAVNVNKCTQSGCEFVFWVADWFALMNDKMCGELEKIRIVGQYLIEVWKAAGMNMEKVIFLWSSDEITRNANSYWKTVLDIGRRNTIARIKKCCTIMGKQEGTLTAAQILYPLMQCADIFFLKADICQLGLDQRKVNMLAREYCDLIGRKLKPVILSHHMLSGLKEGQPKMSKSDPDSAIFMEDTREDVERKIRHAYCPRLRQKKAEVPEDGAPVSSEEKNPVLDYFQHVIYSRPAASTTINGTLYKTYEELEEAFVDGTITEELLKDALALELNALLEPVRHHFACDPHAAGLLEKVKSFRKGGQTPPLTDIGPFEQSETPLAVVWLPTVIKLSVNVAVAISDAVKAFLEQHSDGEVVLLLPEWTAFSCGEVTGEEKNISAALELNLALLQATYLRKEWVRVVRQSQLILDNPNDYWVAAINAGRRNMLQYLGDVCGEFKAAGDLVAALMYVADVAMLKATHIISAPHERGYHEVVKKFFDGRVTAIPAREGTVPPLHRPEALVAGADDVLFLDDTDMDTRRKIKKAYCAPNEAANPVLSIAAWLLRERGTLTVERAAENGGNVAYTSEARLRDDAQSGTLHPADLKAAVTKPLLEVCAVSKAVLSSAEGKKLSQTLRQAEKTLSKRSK
Description: Trypanosoma cruzi tyrosyl tRNA synthetase (TcYRS) _High Tyrosine SOP. Note: in the data most compounds retested in dose-response had high values. The class given is functional. To be noted: 30 µM.

Experiment [10] has as its target T4, Tyrosyl-tRNA synthetase, putative (Trypanosoma cruzi (strain CL Brener)). Description: Trypanosoma cruzi tyrosyl tRNA synthetase (TcYRS) SOP. The class given is functional. The settings on record: 30 µM.
The target of experiment [11] is Chromo domain-containing protein 1 (Saccharomyces cerevisiae (strain ATCC 204508 / S288c) (Baker's yeast)) (UniProt P32657). Description: ScCHD-1 Enzyme Inhibition Assay. Note: in the data most compounds retested in dose-response had high values. The experiment is classed as functional. To be noted: 30 µM.
Chromo domain-containing protein 1 (Saccharomyces cerevisiae (strain ATCC 204508 / S288c) (Baker's yeast)), sequence (P32657 whole entry, the tested form may be a part): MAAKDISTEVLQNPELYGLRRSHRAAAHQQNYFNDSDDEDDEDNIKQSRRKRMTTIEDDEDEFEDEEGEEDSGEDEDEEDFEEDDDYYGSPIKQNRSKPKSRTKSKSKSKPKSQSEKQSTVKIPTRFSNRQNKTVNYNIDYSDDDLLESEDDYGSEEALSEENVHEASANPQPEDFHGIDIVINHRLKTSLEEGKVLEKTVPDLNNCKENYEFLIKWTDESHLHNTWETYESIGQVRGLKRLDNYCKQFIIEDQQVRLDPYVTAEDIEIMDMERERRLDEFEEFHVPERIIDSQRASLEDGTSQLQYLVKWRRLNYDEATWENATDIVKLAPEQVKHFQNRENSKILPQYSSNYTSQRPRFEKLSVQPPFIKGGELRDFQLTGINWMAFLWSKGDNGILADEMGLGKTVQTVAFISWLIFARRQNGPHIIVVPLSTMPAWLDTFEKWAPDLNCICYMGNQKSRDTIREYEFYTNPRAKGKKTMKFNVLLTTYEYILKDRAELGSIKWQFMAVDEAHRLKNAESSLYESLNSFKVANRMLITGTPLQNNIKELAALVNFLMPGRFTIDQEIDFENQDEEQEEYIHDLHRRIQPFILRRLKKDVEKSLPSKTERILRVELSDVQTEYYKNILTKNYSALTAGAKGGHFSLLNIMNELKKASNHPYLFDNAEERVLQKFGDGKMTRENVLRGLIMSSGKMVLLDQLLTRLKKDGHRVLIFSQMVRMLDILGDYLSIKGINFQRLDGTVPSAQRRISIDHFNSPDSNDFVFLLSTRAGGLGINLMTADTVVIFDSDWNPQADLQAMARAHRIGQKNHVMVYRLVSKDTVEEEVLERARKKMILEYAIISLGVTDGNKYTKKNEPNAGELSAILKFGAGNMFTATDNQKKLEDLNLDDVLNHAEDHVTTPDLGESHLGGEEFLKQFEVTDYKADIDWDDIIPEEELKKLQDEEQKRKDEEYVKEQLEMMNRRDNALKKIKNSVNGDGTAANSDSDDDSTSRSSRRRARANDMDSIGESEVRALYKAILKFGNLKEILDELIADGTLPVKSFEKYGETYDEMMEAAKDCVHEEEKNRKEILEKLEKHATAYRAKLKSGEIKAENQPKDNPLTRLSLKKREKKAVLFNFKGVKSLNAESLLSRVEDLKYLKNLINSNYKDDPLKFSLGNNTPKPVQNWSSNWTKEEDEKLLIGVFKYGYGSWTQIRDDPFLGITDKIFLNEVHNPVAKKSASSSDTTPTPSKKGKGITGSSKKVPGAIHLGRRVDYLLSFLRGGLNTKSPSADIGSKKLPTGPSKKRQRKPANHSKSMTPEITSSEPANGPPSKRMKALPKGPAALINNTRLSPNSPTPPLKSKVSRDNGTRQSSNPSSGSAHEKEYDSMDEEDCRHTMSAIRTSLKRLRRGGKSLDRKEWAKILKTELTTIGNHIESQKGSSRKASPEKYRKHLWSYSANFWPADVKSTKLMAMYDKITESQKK

Sialic acid-binding Ig-like lectin 9 (Homo sapiens), sequence (Q9Y336 whole entry): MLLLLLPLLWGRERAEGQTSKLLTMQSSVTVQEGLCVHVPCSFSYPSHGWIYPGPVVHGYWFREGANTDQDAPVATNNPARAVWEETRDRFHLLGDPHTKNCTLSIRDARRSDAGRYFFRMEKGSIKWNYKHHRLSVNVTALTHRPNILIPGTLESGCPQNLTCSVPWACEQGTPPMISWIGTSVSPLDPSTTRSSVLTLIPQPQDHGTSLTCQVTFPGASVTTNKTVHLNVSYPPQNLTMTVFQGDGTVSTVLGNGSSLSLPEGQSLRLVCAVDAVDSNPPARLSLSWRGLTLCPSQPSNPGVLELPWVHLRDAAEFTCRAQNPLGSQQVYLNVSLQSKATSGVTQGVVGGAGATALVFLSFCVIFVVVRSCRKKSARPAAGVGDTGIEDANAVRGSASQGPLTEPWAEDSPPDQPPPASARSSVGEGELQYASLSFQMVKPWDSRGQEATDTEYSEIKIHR
Protein translocase subunit SecA (Escherichia coli (strain K12)), sequence (P10408 whole entry): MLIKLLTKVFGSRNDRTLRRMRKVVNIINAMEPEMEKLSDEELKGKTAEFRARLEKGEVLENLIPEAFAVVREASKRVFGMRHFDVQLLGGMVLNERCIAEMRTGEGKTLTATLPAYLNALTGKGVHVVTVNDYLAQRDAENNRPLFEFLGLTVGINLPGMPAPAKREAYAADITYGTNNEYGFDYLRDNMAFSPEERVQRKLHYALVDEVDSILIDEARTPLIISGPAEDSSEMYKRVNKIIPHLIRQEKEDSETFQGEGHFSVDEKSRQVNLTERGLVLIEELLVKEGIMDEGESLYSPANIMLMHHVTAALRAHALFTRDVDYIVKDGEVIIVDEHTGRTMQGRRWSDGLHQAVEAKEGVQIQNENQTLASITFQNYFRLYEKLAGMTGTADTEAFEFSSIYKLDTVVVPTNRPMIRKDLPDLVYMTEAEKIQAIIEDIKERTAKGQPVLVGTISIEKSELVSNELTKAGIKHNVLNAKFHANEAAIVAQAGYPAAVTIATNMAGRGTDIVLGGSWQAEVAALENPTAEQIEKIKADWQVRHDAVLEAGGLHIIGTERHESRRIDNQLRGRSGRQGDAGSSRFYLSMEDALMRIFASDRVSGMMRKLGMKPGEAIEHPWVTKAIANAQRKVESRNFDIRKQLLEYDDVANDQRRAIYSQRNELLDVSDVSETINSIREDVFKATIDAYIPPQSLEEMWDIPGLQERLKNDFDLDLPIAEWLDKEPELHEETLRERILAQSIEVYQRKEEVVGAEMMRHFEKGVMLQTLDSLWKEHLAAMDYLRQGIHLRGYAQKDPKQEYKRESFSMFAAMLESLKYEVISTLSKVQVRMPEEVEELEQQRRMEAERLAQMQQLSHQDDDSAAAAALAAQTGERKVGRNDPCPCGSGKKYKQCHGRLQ

As to `O=C(O)c1c[nH]c2cc(NS(=O)(=O)c3cccc(Cl)c3F)ccc12`, the Percent Effect in experiment [1] is -4.73%; in experiment [2] it was -10.4%; in [3], -45.8%; in experiment [4], 7.97%; in experiment [5] it was 0.562%; in [6] it was 5.69%. The Percent Effect in experiment [7] was 4.22%; in [8], 2.38%; in experiment [9] it was -11.7%; in experiment [10], -24.4%; in experiment [11], 0.552%.
With `CCc1cc(NCCNc2cccnc2)n2nccc2n1`, the Percent Effect in [1] is -3.38%; in [2], 2.7%; in experiment [3], 3.96%; in experiment [4], 4.15%; in experiment [5] it was -3.09%; in experiment [6], 1.91%. The Percent Effect in [7] was 10%; in experiment [8], 13.2%; in experiment [9], 4.76%; in [10] it was 7.32%; in [11], -3.82%.
Take `Cn1cc(C(=O)Nc2ccc3c(c2)CN(C(=O)c2ccco2)CC3)nn1`: the Percent Effect is -2.6% in experiment [1]; 7.79% in experiment [2]; 7.19% in experiment [3]; 9.07% in [4]; 3.65% in experiment [5]; -5.81% in [6]. For the same compound, the Percent Effect in experiment [7] was 7.66%; in experiment [8], 0.998%; in [9], 4.23%; in [10], 11.5%; in [11], -7.06%.
`CCc1nc(CN2CCCC(NCc3cnn(C(C)(C)C)c3)C2)no1` (stereo unspecified): the Percent Effect was -2.85% in experiment [1]; 2.53% in [2]; -0.494% in experiment [3]; 3.84% in experiment [4]; -1.6% in experiment [5]; -1.52% in experiment [6]. Also, the Percent Effect in [7] is 6.63%; in [8], 14.9%; in [9], -1.48%; in experiment [10], -1.27%; in [11], -0.901%.
As to `CCCc1n[nH]c(C2CN(CCCS(C)(=O)=O)CCO2)n1` (stereo unspecified), the Percent Effect in [1] was -5.31%; in experiment [2] it was 11.4%; in experiment [3], 0.105%; in experiment [4] it was -1.3%; in experiment [5] it was 1.13%; in [6], 2.37%. The Percent Effect was 14.1% in [7]; 1.09% in experiment [8]; 5.21% in experiment [9]; 10.1% in experiment [10]; -22.8% in [11].
In the case of `CN(C)c1cc(CNC(=O)c2ccc(=O)[nH]n2)ccn1`, the Percent Effect in experiment [1] was -2.65%; in experiment [2] it was 18.2%; in experiment [3] it was -1.88%; in [4], -14.6%; in experiment [5] it was 3.82%; in experiment [6], -2.32%. Besides, the Percent Effect in experiment [7] was 17.9%; in [8], 4.06%; in experiment [9], 9.52%; in experiment [10] it was 30.6%; in [11], -19.7%.
Regarding `CCOCC1CN(C(=O)CS(C)(=O)=O)Cc2cnn(C)c21` (stereo unspecified), the Percent Effect in experiment [1] is -1.67%; in experiment [2] it was 2.67%; in [3] it was -16.6%; in experiment [4], 8.66%; in experiment [5], -3.28%; in [6] it was -11.3%. Besides, the Percent Effect was 4.27% in experiment [7]; 1.39% in experiment [8]; 2.08% in experiment [9]; 2.5% in experiment [10]; -6.62% in [11].
Take `COC[C@]12COC[C@H]1CN(Cc1cc(OC)cc(OC)c1)C2`: the Percent Effect was -2.64% in [1]; 2.7% in experiment [2]; -1.96% in experiment [3]; 2.27% in experiment [4]; 4.59% in experiment [5]; 6.05% in experiment [6]. Moreover, the Percent Effect in experiment [7] is 11.2%; in experiment [8], -4.13%; in experiment [9] it was 1.08%; in experiment [10], 7.69%; in experiment [11], 2.95%.
On to `O=C(c1cc2c(s1)CCC2)N1CCCCC1Cn1cccn1` (stereo unspecified), for which the Percent Effect in experiment [1] is -4.04%; in [2], 10.8%; in experiment [3], -1.14%; in [4] it was 3.35%; in experiment [5] it was -5.11%; in experiment [6], -3.88%. The Percent Effect in experiment [7] is -0.539%; in experiment [8] it was 2.18%; in experiment [9] it was 4.95%; in experiment [10], 6.1%; in experiment [11], 1.75%.
As to `Cc1ccc(CN2CC[C@H]3OCC[C@@H](c4nc(C)no4)[C@H]3C2)cc1`, the Percent Effect in [1] was -4.22%; in experiment [2], 5.41%; in experiment [3] it was 2.69%; in [4], -2.48%; in experiment [5], 7.14%; in experiment [6], -4.14%. Further, the Percent Effect in experiment [7] is 15.3%; in experiment [8], -21.7%; in experiment [9], 0%; in experiment [10], 10.3%; in experiment [11], 0.212%.
On to `Cc1nc(CN(C)C2CCN(Cc3ccc4c(c3)OCCO4)C2)no1` (stereo unspecified), for which the Percent Effect was -7.11% in [1]; 13% in [2]; -0.861% in experiment [3]; -3.18% in experiment [4]; 5.39% in experiment [5]; 1.9% in experiment [6]. Besides, the Percent Effect in experiment [7] is 2.83%; in [8], -7.46%; in [9], 5.71%; in [10] it was 11.8%; in experiment [11], -17.4%.
